Reference: ChEMBL document CHEMBL4513137, “CO-ADD screening of University of Manchester (UK) compounds”
In all, about 23,000 compounds went through this assay and about 30 (0.1%) showed an effect of 50% or more. What follows is part of a selection rich in strong results, with near analogues and random picks from the rest. Potency and affinity values are given separately.

System: Pseudomonas aeruginosa
Settings: Concentration 32 ug.mL-1; ASSAY_TEST Inhibition of Bacterial Growth; detection method Absorption (OD600); MEDIA CAMHB; plate type 384well; NBS; CORNING #3640; time 18 hr

SMILES | Inhibition [%]
c1ccc(Nc2ccccc2-c2ncccn2)cc1 | 60.14
CC(=O)c1ccc(-c2ccccc2Nc2ccccc2)cc1 | 28.85
O=[N+]([O-])c1ccc(-c2c(Nc3ccccc3)cccc2-c2ccccc2)cc1 | 19.1
COc1cccc(Nc2ccccc2)c1-c1c(Cl)cc(Br)cc1Cl | 61.56
O=[N+]([O-])c1ccc(-c2ccccc2Nc2ccccc2)cc1 | -5.45
Cc1ccccc1Nc1ccccc1-c1ccc([N+](=O)[O-])cc1 | -5.81
Clc1cc(Br)cc(Cl)c1-c1ccccc1Nc1ccccc1 | 32.77
O=[N+]([O-])c1ccc(-c2ccccc2Nc2ccccc2)cc1C(F)(F)F | 49.55
O=[N+]([O-])c1ccc(-c2ccccc2Nc2ccccc2)cc1F | 55.36
COc1ccc(Nc2ccccc2-c2ccc([N+](=O)[O-])cc2)cc1 | 65.22
COc1cc([N+](=O)[O-])ccc1-c1c(Nc2ccccc2)cccc1OC | 30.66
